Screens: PubChem BioAssay, several laboratories
CYP2C9 inh – blockers of cytochrome P450 2C9 activity – biochemical, luminescence, ADME assay, primary screen. AID 777, 2007. CYP2C9 Supersomes, luciferin-H conversion. P11712. 20% of 96,000 active. inhibition, % at 5 µM;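 active = blocking of liver enzyme CYP2C9 beyond about 50% at 5 µM, limit read from the data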
CYP2C19 act – human CYP2C19 activators, primary screen, biochemical, luminescence; 96,000 tested, under 10 active; recombinant CYP2C19, luciferin-H EGE luminescence; active compounds read high; 0 = fully inhibited enzyme, 1 = untreated enzyme; activation factor at 5 µM; Cytochrome P450 2C19 (Homo sapiens), P33261;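 active = activation factor of at least 2 at 5 µM in the primary screen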;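 also: 0 = wells with 2.5 mM tranylcypromine and 1 = vehicle-only wells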
Target sequence (P33261 whole entry, looked up): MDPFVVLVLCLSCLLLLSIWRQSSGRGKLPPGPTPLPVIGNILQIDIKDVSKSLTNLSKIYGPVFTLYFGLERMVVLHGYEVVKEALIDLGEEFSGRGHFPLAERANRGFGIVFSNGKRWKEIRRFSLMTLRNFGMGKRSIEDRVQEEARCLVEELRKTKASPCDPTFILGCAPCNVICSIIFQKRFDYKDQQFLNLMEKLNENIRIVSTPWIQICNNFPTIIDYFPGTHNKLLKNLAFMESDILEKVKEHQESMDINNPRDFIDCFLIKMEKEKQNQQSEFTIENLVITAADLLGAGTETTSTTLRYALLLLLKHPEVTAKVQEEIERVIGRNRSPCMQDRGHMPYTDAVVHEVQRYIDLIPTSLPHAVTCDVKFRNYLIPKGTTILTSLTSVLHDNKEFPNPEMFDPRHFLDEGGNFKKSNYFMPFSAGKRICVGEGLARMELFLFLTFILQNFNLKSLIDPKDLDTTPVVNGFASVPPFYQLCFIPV
CYP2C19 inh – blockers of cytochrome P450 2C19 activity – biochemical, luminescence, ADME assay, primary screen; P33261; CYP2C19 Supersomes, luciferin-H EGE luminescence, 30 min; inhibition, % at 5 µM; 21% of 96,000 active; AID 778, 2007;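 active = CYP2C19 inhibition above a set limit at 5 µM in the primary screen, cut at about 50% in these data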;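 also: plate controls were negative control wells for no effect and 2.5 mM tranylcypromine positive control for full effect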
PostGolgi ctrl – growth inhibition of yeast control strain, primary screen, counter-screen for post-Golgi transport modulator project | 5% of 98,000 active | efflux-deficient yeast background strain, growth absorbance A615, 16 h | inhibition, % at 10 µM
CYP2C9 activ – human CYP2C9 activators, primary screen, biochemical, luminescence. Cytochrome P450 2C9 (Homo sapiens), P11712. recombinant CYP2C9, luciferin-H conversion; active compounds read high; factor 1 = untreated enzyme, 0 = blocked. activation factor at 5 µM. 1.4% of 96,000 active. AID 1024, 2008;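 active = activation factor of 2 or more for CYP2C9 at a 5 µM dose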;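 also: 0 = sulfaphenazole-blocked wells and 1 = vehicle-only wells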
PostGolgi yeast – phenotypic screen on post-Golgi transport, primary screen | post-Golgi transport phenotypic cell assay | AID 739, 2007 | 0.9% of 98,000 active | inhibition, % at 10 µM;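 also: yeast cells grown in 1536-well plates; yeast grown about 18 h at 30C before absorbance read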
The depositor's hits bear a star; / = no result shown. In the library only some 32% were active in any assay of this set; here they are far more common. Rule as the data show it, unless noted: active = inhibition above about 30%; inactive = the rest.

SMILES | CYP2C9 inh | CYP2C19 act | CYP2C19 inh | PostGolgi ctrl | CYP2C9 activ | PostGolgi yeast
Cc1nc2ncnn2c(C)c1CCC(=O)O | 11 | 1 | -3 | -3 | 0.9 | -2
Cc1cc(C)nc(SCSc2nc(C)cc(C)n2)n1 | 14 | 0.7 | 28 | 1 | 0.9 | 1
CCC(=O)N(Cc1ccco1)c1nc(-c2cc(OC)ccc2OC)cs1 | / | / | / | 10 | / | -2
CCOC(=O)c1c(C)[nH]c(C)c1-c1ccccc1OC | 40 | 0.3 | 67* | 2 | 0.6 | -2
O=C(CN1C(=O)COCC1=O)N1CCOCC1 | 6 | 1 | 3 | 0 | 0.9 | -1
Cc1ccc(CC2(O)CC(C)N(C)CC2C)c(C)c1 (configuration not stated) | 3 | 1 | 5 | -1 | 1 | 4
CN(C)S(=O)(=O)c1ccc(NS(=O)(=O)/C=C/c2ccccc2)cc1 | 91* | 0.3 | 70* | 5 | 0.1 | -4
COc1ccc(N(CC(=O)Nc2ccc3c(c2)OCO3)S(=O)(=O)c2ccccc2)c(OC)c1 | 99* | 0 | 99* | 12 | 0 | 3
Cc1cc(C)nc(N2CCC(C(=O)Nc3ccc4c(c3)CCC4)CC2)n1 | -9 | 1 | 3 | 10 | 1.1 | -3
CC(C)(C)C(=O)Nc1nnc(SCc2ccc(F)cc2)s1 | 78* | 0.3 | 68* | 11 | 0.2 | 18
CCc1ccccc1N1CSC2=C(C#N)C(c3cc(OC)c(OC)cc3OC)CC(=O)N2C1 (configuration not stated) | 39 | 0.8 | 23 | -9 | 0.6 | -1
O=C(COc1ccccc1Cl)NC(=S)Nc1cccc(NC(=O)c2ccccc2Cl)c1 | 67* | 0.7 | 26 | 1 | 0.3 | -1
CCOc1ccc(OCC)c(S(=O)(=O)N2CCCCC2)c1 | 40 | 0.2 | 81* | 10 | 0.6 | -1
O=S(=O)(NCc1cc(-c2ccccc2Cl)no1)c1ccc(Cl)cc1 | -87 | 0.1 | 93* | 24 | 1.9 | 5
Cc1ccc(N2C(=O)CSC23C(=O)Nc2ccccc23)cc1 (configuration not stated) | 42 | 0.2 | 79* | 0 | 0.6 | 3
O=C(O)CSC1c2ccccc2C(=O)N1Cc1ccccc1 (configuration not stated) | -16 | 1.1 | -8 | -1 | 1.2 | 4
c1ccc(OCCCc2nc(-c3ccccn3)no2)cc1 | 33 | 0.2 | 80* | -2 | 0.7 | 5
Brc1ccc(-c2cn3cccnc3n2)cc1 | 5 | 1 | 5 | 4 | 1 | 13
O=C(CCCOc1ccc(Cl)cc1)NCC1CCCO1 (configuration not stated) | -8 | 0.9 | 9 | -9 | 1.1 | -11
CCCc1cc(=O)[nH]c(SCc2ccccc2)n1 | 62* | 0.5 | 47 | 19 | 0.4 | -4
CC1CCCCN1Cc1ccc(-c2nn[nH]n2)cc1 (configuration not stated) | -8 | 1 | 0 | 45* | 1.1 | 1
CCOC(=O)C1C(=O)C=C(c2ccc(C)cc2)CC1c1ccco1 (configuration not stated) | 80* | 0.5 | 54* | 11 | 0.2 | -6
CC(C)(C)OC(=O)N1CC=C2C(C#N)=C(N)C(C#N)(C#N)C(c3cccs3)C2C1 (configuration not stated) | 60* | 0.6 | 39 | 5 | 0.4 | 1
O=S(=O)(NCc1ccccn1)c1cccc2nsnc12 | -28 | 1 | 2 | 1 | 1.3 | -2
CCOc1ccccc1CNc1ccc(N2CCOCC2)c(C(=O)O)c1 | 1 | 1 | -2 | 2 | 1 | 9
COc1ccc(-c2nc3cnccn3c2Nc2ccc3c(c2)OCO3)cc1 | 87* | 0.1 | 88* | 4 | 0.1 | 5
CCOC(=O)c1cccnc1SC(CC)C(=O)NCc1ccco1 (configuration not stated) | 70* | 0.3 | 68* | 6 | 0.3 | -2
CCOc1ccc(CCNC(=O)C(O)c2ccccc2)cc1 (configuration not stated) | 57* | 0.5 | 47 | 1 | 0.4 | -6
CCCc1cc(C(=O)N2CCN(C(c3ccccc3)c3ccccc3)CC2)no1 | 83* | 0.9 | 6 | 13 | 0.2 | 3
C=CCn1c(CSc2nc3ccccc3s2)n[nH]c1=S | 0 | 0.5 | 50* | 20 | 1 | -10
